Source: PubChem BioAssay
HT1080NT lethal: kills 2HG-producing HT-1080-NT fibrosarcoma cells; HT-1080-NT fibrosarcoma viability, CellTiter-Glo ATP luminescence, 48 h; Potency, µM (doses to about 46.1 µM), without a hit: at the highest dose activity, negative = less viability, hits mostly cytotoxic; hit rate 1.6% among 360,000;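 further: NT is the 2HG producing partner of a matched IDH1 knockdown line; 0% = DMSO-treated cells and -100% = media-only wells without cells; nearly all actives have a fitted effect of over 55% in size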
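Toxicity toward the 2HG-producing NT line was scored as %Activity, normalised to DMSO and no-cell wells, from CellTiter-Glo luminescence after 48 hours' treatment.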
TDP1 cell CPT: DT40-hTDP1 cell growth loss with CPT; Potency, µM (top dose mostly 46.2 µM), for inactives: at the highest dose activity change, negative = growth inhibition, most hits filed as inhibitors; hit rate 12% among 420,000; chicken DT40 Tdp1-/-;hTDP1 cells + 20 nM CPT, ATP luminescence, 48 h; further: nearly all actives have a fitted effect of over 55% in size
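Chicken DT40 Tdp1-/- cells stably complemented with human TDP1 were seeded at 400 cells/well in medium containing 20 nM camptothecin, exposed to pin-transferred compounds, and grown at 37 °C for at least 48 hr. Viability was read as ATP luminescence.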
DT40 TDP1 no CPT: qHTS for Inhibitors of human tyrosyl-DNA phosphodiesterase 1 (TDP1): qHTS in cells in absence of CPT. Potency, µM (doses to about 46.2 µM), inactives show at the top dose activity change, negative = growth inhibition, actives largely listed as inhibitors. AID 686978, 2013. DT40 Tdp1-/- hTDP1 cells, no CPT, ATP luminescence, 48 h. hit rate 15% among 420,000; further: nearly all actives have a fitted effect of over 55% in size
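Camptothecin absent (DMSO only). Human TDP1-complemented DT40 knockout cells, 400 cells/well, 37 °C for minimum 48 hr; ATP measured via CellTiter-Glo, 30 min dark incubation, luminescence.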
HT1080 IDH1KD tx: HT-1080 IDH1 knockdown cell toxicity (counter line); AID 686971; hit rate 2% among 360,000; Potency, µM (series often up to 46.1 µM), for the others: at the highest dose activity, negative = toxicity, most hits filed as cytotoxic; HT-1080 IDH1 knockdown viability, ATP luminescence, 48 h;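 further: 0% = DMSO wells and -100% = cell-free medium wells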
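Viability of IDH1-knockdown HT-1080 fibrosarcoma cells was assessed by CellTiter-Glo after 48 h at 37 °C with titrated compound; concentration-effect curves were classified by fit quality and response size.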
KB-V1 cytotox: KB-V1 MDR subline cytotoxicity | Potency, µM (top dose mostly 46.1 µM), most hits filed as cytotoxic | KB-V1 MDR cells viability, CellTiter-Glo, 72 h | AID 1347076 | hit rate 3.4% among 400,000; further: nearly all actives have a fitted effect of over 60% in size
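Readout: CellTiter-Glo luminescence, 10 min after addition. Cells: KB-V1 MDR subline, 72 h at 37 degrees C with compound. Analysis: corrected, normalized data fitted to concentration-effect curves.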
KB-3-1 tox: kills parental KB-3-1 adenocarcinoma cells; KB-3-1 viability, CellTiter-Glo ATP luminescence, 72 h; Potency, µM (series often up to 46.1 µM), actives largely listed as cytotoxic; hit rate 1.4% among 400,000; further: nearly all actives have a fitted effect of over 60% in size
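KB-3-1 cells, DMEM (no phenol red) + 10% FBS; compound by pin transfer, 72 h, 37 °C. Readout: CellTiter-Glo luminescence after 10 min. Data normalized, curve-fitted.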
The depositor's hits bear a star; [ ] = remark or other dose. Only some compounds are listed: those with a hit (about 19% of all), similar ones and a draw of the others. The call rests on the fitted dose curve; in most records, active means well fitted curve in the direction sought with a large enough effect; inconclusive means small, poorly fitted or top-dose-only effect, or another doubt; inactive means no such curve, though single readings can be large; an effect the other way counts as inactive or inconclusive. Unless noted, on the % scale 0 is the no-effect control and ±100 the full control effect; potency means the concentration at half of the fitted maximal effect.

For COc1ccc(C2CC(=O)c3cc(-c4nc(-c5cccc([N+](=O)[O-])c5)cs4)c(=O)n(-c4ccccc4N)c3C2)cc1 (centres undefined) the results were TDP1 cell CPT -14%, DT40 TDP1 no CPT -15%, KB-V1 cytotox inconclusive and KB-3-1 tox inactive.
Screening COc1ccc(NC(=O)c2cc(-c3cc(F)ccc3OC)n[nH]2)c(OC)c1 returned HT1080NT lethal -18%, TDP1 cell CPT 26µM*, DT40 TDP1 no CPT inconclusive, HT1080 IDH1KD tx inconclusive, KB-V1 cytotox inactive and KB-3-1 tox inactive.
CC1CC(C)CN(S(=O)(=O)c2ccc(C(=O)Nc3nnc(-c4cccs4)o3)cc2)C1 (centres undefined) was read as HT1080NT lethal 14µM*, TDP1 cell CPT 6.3µM*, DT40 TDP1 no CPT 5µM*, HT1080 IDH1KD tx inconclusive, KB-V1 cytotox 13µM* and KB-3-1 tox inconclusive.
For Cc1cc(S(=O)(=O)N2CCCC(C)C2)ccc1-n1cnnn1 (centres undefined) the results were HT1080NT lethal -1%, TDP1 cell CPT -1%, DT40 TDP1 no CPT -18%, HT1080 IDH1KD tx -6%, KB-V1 cytotox inconclusive and KB-3-1 tox inactive.
For Cc1ccc(C)c(-c2ccc(=O)n(Cc3cccc(Br)c3)n2)c1 the results were HT1080NT lethal inconclusive, TDP1 cell CPT -18%, DT40 TDP1 no CPT inconclusive, HT1080 IDH1KD tx inconclusive, KB-V1 cytotox inactive and KB-3-1 tox inactive.
`COCCC(=O)N1CCCC(C(=O)c2ccc(Oc3ccccc3)cc2)C1` (centres undefined) gave HT1080NT lethal -7%, TDP1 cell CPT -29%, DT40 TDP1 no CPT 21µM*, HT1080 IDH1KD tx -2%, KB-V1 cytotox inactive and KB-3-1 tox inactive.
`Nc1ccc(/C=C/c2ccnc3ccccc23)cc1[N+](=O)[O-]` gave TDP1 cell CPT 10µM*, DT40 TDP1 no CPT 5µM*, KB-V1 cytotox inactive and KB-3-1 tox inactive.
COc1ccc(C(=O)Nc2nnc(S(=O)(=O)N3CCN(c4ccc(C)cc4)CC3)s2)cc1 was read as TDP1 cell CPT 3%, DT40 TDP1 no CPT -28%, KB-V1 cytotox inactive and KB-3-1 tox inactive.
`CC(=O)Nc1ccc2nc(-c3cccs3)[nH]c2c1` gave HT1080NT lethal -3%, TDP1 cell CPT -10%, DT40 TDP1 no CPT -18%, HT1080 IDH1KD tx -6%, KB-V1 cytotox inactive and KB-3-1 tox inactive.
Screening Cc1coc2cc3oc(=O)ccc3cc12 returned HT1080NT lethal -2%, TDP1 cell CPT -1%, DT40 TDP1 no CPT -19%, HT1080 IDH1KD tx -1%, KB-V1 cytotox inactive and KB-3-1 tox inactive.
Screening CC(OC(=O)c1nc(Cl)ccc1Cl)C(=O)Nc1ccccc1F (centres undefined) returned HT1080NT lethal 6%, TDP1 cell CPT 18%, DT40 TDP1 no CPT -3%, HT1080 IDH1KD tx 6%, KB-V1 cytotox inactive and KB-3-1 tox inactive.
Screening C=C1CCN([C@@H](Cc2ccccc2)C(=O)NCc2ccc(Cl)cc2)S(=O)(=O)c2ccccc21 returned HT1080NT lethal 0%, TDP1 cell CPT inconclusive, DT40 TDP1 no CPT 21µM*, HT1080 IDH1KD tx 8%, KB-V1 cytotox inactive and KB-3-1 tox inactive.
For CCn1cc(Cl)c(C(=O)N2N=C(c3ccc4ccccc4c3)CC2c2ccccc2O)n1 (centres undefined) the results were HT1080NT lethal inconclusive, TDP1 cell CPT inconclusive, DT40 TDP1 no CPT 15µM*, HT1080 IDH1KD tx inconclusive, KB-V1 cytotox inconclusive and KB-3-1 tox 21µM*.
`COc1ccc(/C=C2\CCCC3C2=NN(C(=O)CSc2ncn[nH]2)C3c2ccc(OC)cc2)cc1` (centres undefined) gave HT1080NT lethal inconclusive, TDP1 cell CPT 18µM*, DT40 TDP1 no CPT 23µM*, HT1080 IDH1KD tx inconclusive, KB-V1 cytotox inactive and KB-3-1 tox inactive.
Screening N#Cc1cc([N+](=O)[O-])ccc1NC(=O)COC(=O)CC1CCCC1 returned HT1080NT lethal 1%, TDP1 cell CPT -25%, DT40 TDP1 no CPT -11%, HT1080 IDH1KD tx 14%, KB-V1 cytotox inactive and KB-3-1 tox inactive.
